In PubChem BioAssay AID651610 (Broad Institute, 2012):
The campaign covered roughly 360,000 compounds. About 3,900 (1.1%) were called active. Many of the other results were omitted from the sample, so actives are more common in it than they were. Values without a mark were called inactive.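 Rule for the calls: active = mean replicate inhibition score of at least 50 and every replicate individually at or above 50; inconclusive = only one of the two criteria met; inactive = mean below 50 and not all replicates reaching 50.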

Assay: blockers of JRFL envelope-mediated fusion – HeLa-JRFL effector, CEM21 target cells, luciferase, primary screen (AID 651610);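 note: 0% = plate neutral controls and 100% = maraviroc near 300 nM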
Conditions: HeLa-JRFL Env/CEM21 cell fusion, active compounds read high; at 16.7 µM unless noted

Compound	inhibition
Cc1ccc(-c2nc3ccc(Cl)cn3c2Cc2ccccc2)cc1	-27% [at 12.3 µM]
C[C@H]1CN([C@@H](C)CO)C(=O)Cc2cc(NC(=O)Nc3ccc(F)cc3)ccc2O[C@H]1CN(C)S(=O)(=O)c1ccccc1	54%
C[C@@H]1CN([C@H](C)CO)C(=O)c2c(c3ccccc3n2C)-c2ccccc2CO[C@H]1CN(C)C(=O)c1ccncc1	1.26%
C[C@@H]1CN([C@H](C)CO)C(=O)c2cccc(NC(=O)Nc3cccc4ccccc34)c2O[C@@H]1CN(C)Cc1ccccc1	-16.3%
CCOc1ccc(N2C(=O)CC(N(CCc3ccc(OC)c(OC)c3)C(=S)Nc3ccccc3)C2=O)cc1 (configuration not stated)	58.4% [at 12.3 µM] (active)
COc1ccc(CCNC(=O)CSc2nc(-c3ccc(OC)c(OC)c3)ccc2C#N)cc1	4.49% [at 12.3 µM]
C[C@@H]1CN([C@@H](C)CO)C(=O)c2cc(-c3cncnc3)cnc2O[C@H]1CN(C)C(=O)c1cccc(F)c1	-6.88%
C[C@@H]1CN([C@@H](C)CO)C(=O)c2c(c3ccccc3n2C)-c2ccccc2CO[C@@H]1CN(C)S(=O)(=O)CC(F)(F)F	-10.3%
Cc1noc(C)c1NC(=O)Nc1cccc2c1O[C@@H](CN(C)CC1CCCCC1)[C@H](C)CN([C@@H](C)CO)C2=O	-120%
Cc1noc(C)c1NC(=O)N(C)C[C@H]1Oc2ccc(NC(=O)Cn3cnnn3)cc2CC(=O)N([C@H](C)CO)C[C@@H]1C	-12.7%
CC(NCc1ccccc1OC1CCCC1)c1ccccc1 (configuration not stated)	62.5% [at 12.3 µM] (active)
O=C(Nc1cccn(Cc2ccccc2Cl)c1=O)NC1CCCCC1	-4.39% [at 12.3 µM]
C[C@@H]1CN([C@H](C)CO)C(=O)c2cc(C#CC3CCCCC3)cnc2O[C@@H]1CN(C)C(=O)NC1CCCC1	10.8%
C[C@H](CO)N1C[C@H](C)[C@@H](CN(C)S(=O)(=O)c2cccs2)OCc2ccccc2-c2ccccc2C1=O	3.13%
COC(=O)c1ccccc1NC(=O)CSc1n[nH]c(-c2ccncc2)n1	9.97% [at 12.3 µM]
Cc1noc(C)c1C(=O)N(C)C[C@H]1OCc2ccccc2-c2c(n(C)c3ccccc23)C(=O)N([C@@H](C)CO)C[C@H]1C	-3.54%
CCOC(=O)c1c(C)[nH]c2c1-c1ccccc1C(=O)C2=O	58.9% [at 12.3 µM] (active)
O=C(c1ccccc1)N1CCN(C(=O)c2cc3nc(-c4ccccc4)cc(C(F)(F)F)n3n2)CC1	13.3% [at 12.3 µM]
C[C@H]1CN([C@@H](C)CO)C(=O)c2cc(-c3cccnc3)cnc2O[C@@H]1CN(C)C(=O)C1CC1	1.19%
O=C(Cc1ccncc1)Nc1ccc2c(c1)[C@@H]1C[C@H](CC(=O)N3CCCCC3)O[C@H](CO)[C@@H]1O2	9.17%
Cc1ccc(S(=O)(=O)N(C)C[C@@H]2Oc3ccc(NC(=O)Cc4ccccc4)cc3CC(=O)N([C@H](C)CO)C[C@H]2C)cc1	14.2%

Compound	inhibition
NC(=O)CSc1nnc(NC(=O)c2ccc(Br)o2)s1	-7.67% [at 12.3 µM]
Cc1ccc(S(=O)(=O)Nc2ccc3c(c2)C(=O)N([C@@H](C)CO)C[C@H](C)[C@@H](CN(C)C(=O)Cc2ccccc2)OCCCC[C@H](C)O3)cc1	-8.35%
C[C@@H]1CCCCO[C@H](CN(C)C(=O)C2CCCCC2)[C@@H](C)CN([C@H](C)CO)C(=O)c2cc(NC(=O)C3CCCCC3)ccc2O1	13.6%
CN1C(=O)c2cc(NS(=O)(=O)CC(F)(F)F)ccc2OC[C@H]2O[C@@H](CC(=O)NCc3ccc(Cl)c(Cl)c3)CC[C@@H]21	-8.14%
C[C@@H]1CCCCO[C@@H](CN(C)CC2CC2)[C@@H](C)CN([C@H](C)CO)C(=O)c2cc(NC(=O)C3CCCCC3)ccc2O1	19.6%
COC(=O)[C@]12C[C@H](CC(=O)NCCCCc3ccccc3)C(=O)N(Cc3ccc4c(c3)OCO4)C1=C[C@H](C(C)(C)C)O[C@@H]2C	-19.5% [at 12.3 µM]
C[C@@H]1CN([C@@H](C)CO)C(=O)c2cccc(NC(=O)c3ccc(-c4nccs4)cc3)c2O[C@H]1CN(C)Cc1ccc(Cl)c(Cl)c1	38.1%
c1ccc(Cc2c(-c3ccco3)nc3c4ccccc4ccn23)cc1	65.9% [at 12.3 µM] (active)
C[C@H](CO)N1C[C@H](C)[C@H](CN(C)C(=O)NC2CCCCC2)Oc2ccc(NC(=O)c3ccncc3)cc2CC1=O	-6.85%
CCCCCCCCN1C(=O)[C@@H](CC(=O)NCCCC)C[C@@]2(C(=O)OC)C1=C[C@H](C(C)(C)C)O[C@@H]2C	39.6% [at 12.3 µM]
CN(C)CC(=O)N[C@H]1CC[C@H](CCNC(=O)C2CCCCC2)O[C@H]1CO	-245%
CC(C)NC(=O)N[C@@H]1CC[C@H](CC(=O)NCCN2CCCC2)O[C@@H]1CO	20.3%
COc1ccc(CN(C)C[C@H]2Oc3c(NS(=O)(=O)c4ccccc4)cccc3C(=O)N([C@@H](C)CO)C[C@H]2C)cc1	12%
C[C@H](CO)N1C[C@H](C)[C@@H](CN(C)S(=O)(=O)c2ccccc2F)Oc2ncc(C#Cc3ccccc3F)cc2C1=O	17.5%
Cc1ccc(C(=O)NC23CC4CC(CC(C4)C2)C3)c(Cl)c1	-0.699% [at 12.3 µM]
O=C(O)C(=Cc1ccc([N+](=O)[O-])cc1)CCc1ccccc1	-1.24% [at 12.3 µM]
COC(=O)[C@]12C[C@H](CC(=O)NCc3ccccc3)C(=O)N(CCC3=CCCCC3)C1=C[C@H](C(C)(C)C)O[C@@H]2C	67.5% [at 12.3 µM] (active)
C[C@@H]1NC(=O)[C@@]2(C)[C@@H](c3ccccc3)[C@H]3COc4ccccc4[C@@H]3N2C1=O	1% [at 12.3 µM]
Cc1ccccc1C1CC(c2cccs2)=NN1S(C)(=O)=O (configuration not stated)	-91.6% [at 12.3 µM]
CNC(=O)C[C@@H]1CC[C@H]2[C@H](COc3ccc(NC(=O)C4CC4)cc3C(=O)N2C)O1	12%
Cc1noc(C)c1S(=O)(=O)Nc1ccc2c(c1)C(=O)N([C@H](C)CO)C[C@@H](C)[C@@H](CN(C)C(=O)C1CCCCC1)OCCCC[C@@H](C)O2	2.09%
